Where “and” joins values, the source holds several entries; their conditions need not be identical. Equal entries are not always repeated. Inconclusive results are not listed. Calls of active or inactive are those of the source. The call rests on the fitted dose curve; in most records, active means well fitted cell-killing curve with a large enough effect in the repeat runs; inconclusive means weak or mixed curves, or effect the other way; inactive means no such curve, though single readings can be large or run the other way.
assay: Caspase-3/7 induction in CHO-K1 cells by small molecules, qHTS cell viability counter screen (AID 1346979); details: CellTiter-Fluor fluorescence, 17 h; series mostly up to 92.4 µM; activity change, negative = cytotoxicity: at the top concentration; further: nearly all actives have a fitted effect of over 35% in size
Source text: National Center for Advancing Translational Sciences [NCATS]
NIH Chemical Genomics Center [NCGC]
U.S. Environmental Protection Agency [EPA]
National Institutes of Environmental Health Sciences [NIEHS]
National Toxicology Program [NTP]
U.S. Food and Drug Administration [FDA]
Apoptosis is a process of programmed cell death and plays a central role in the development of multicellular organisms. It is a highly regulated process and induces cell death by activating caspases, which are the members of cysteine aspartic acid-specific protease (caspase) family. Caspases involved in apoptosis are classified by their mechanism of action as initiator caspases (caspase-2, -8, -9 and -10) and executioner caspases (caspase-3, -6, and -7). Inhibition of apoptosis results in number of cancers, autoimmune diseases, inflammatory diseases and viral infection. To identify small molecule compounds that induce apoptosis, a homogeneous, luminescent Caspase-Glo 3/7 assay was used. Wild type CHO-K1 cells were used to screen Tox21 libraries for identifying caspase-3/7 activity inducers. Also cytotoxicity of the compounds was tested in parallel by measuring the cell viability using CellTiter-Fluor assay system in the same wells.
Tox21 Assay Protocol Summary:
CHO-K1 cells were dispensed at 1,500 per well in 5uL of culture medium into white solid bottom 1536-well plates (Corning Life Sciences, Corning, NY) using a Multidrop Combi (Thermo Scientific, Waltham, MA) dispenser. The assay plates were incubated at 37 C and 5% CO2 for 5hr, and then 23nL of compounds dissolved in DMSO and positive control were transferred using a Pintool station (Wako, San Diego, CA). The assay plates were incubated at 37C and 5% CO2 for 17hr. For cytotoxicity read, after 16hr incubation at 37C, 1uL CellTiter-Fluor reagent (Promega Corporation, Madison, WI) was added to each well of the assay plates using Flying Reagent Dispenser (FRD, Aurora Discovery, San Diego, CA). After 1hr incubation at 37C and 5% CO2, the fluorescence signal was quantified using a ViewLux plate reader (PerkinElmer, Shelton, CT).
On the % scale 0 is the no-effect control and ±100 the full control effect; potency means the concentration at half of the fitted maximal effect.

**Q.** For `CC[C@H](C)[C@H]1O[C@]2(C=C[C@@H]1C)C[C@@H]1C[C@@H](C/C=C(\C)[C@@H](O[C@H]3C[C@H](OC)[C@@H](O[C@H]4C[C@H](OC)[C@@H](NC)[C@H](C)O4)[C@H](C)O3)[C@@H](C)/C=C/C=C3\CO[C@@H]4[C@H](O)C(C)=C[C@@H](C(=O)O1)[C@]34O)O2`, which Potency is on record?
**A.** The Potency was 6.11 µM (active).

**Q.** Which “activity change, negative = cytotoxicity” value does the source give for `C=CC(=C)C` here?
**A.** The value was -0.717% (inactive).

**Q.** With `CC(Cc1ccc(O)cc1)NCC(O)c1cc(O)cc(O)c1` (stereo not given) as the molecule, how does the “activity change, negative = cytotoxicity” value read?
**A.** Its value is 3.38% [at 42.5 µM] (inactive).

**Q.** With `c1ccc(N=NNc2ccccc2)cc1` as the molecule, how does the Potency read?
**A.** The Potency was 56.4 µM (active).

**Q.** Which “activity change, negative = cytotoxicity” value does the source give for `O=C(O)[C@H](O)[C@@H](O)C(=O)O` here?
**A.** Its value is 7.43% (inactive).

**Q.** For `[Cl-].[Cl-].[Cl-].[Yb+3]`, which “activity change, negative = cytotoxicity” value is on record?
**A.** The value was -0.557% (inactive).

**Q.** Which Potency does the source give for `O=[N+]([O-])c1cc(C(F)(F)F)c(Cl)c([N+](=O)[O-])c1Nc1ncc(C(F)(F)F)cc1Cl` here?
**A.** Its Potency is 5.45 µM (active).

**Q.** With `CCN1CCC2(CC1)COc1cc3c(cc12)N(C(=O)c1ccc(-c2ccc(-c4nnc(C)o4)cc2C)cc1)CC3` as the molecule, how does the Potency read?
**A.** Its Potency is 25.2 µM (active).

**Q.** With `Cc1nn(-c2cc(NS(C)(=O)=O)c(Cl)cc2Cl)c(=O)n1C(F)F` as the molecule, how does the “activity change, negative = cytotoxicity” value read?
**A.** The value was -0.0495% (inactive).

**Q.** Which Potency does the source give for `CC(O)C(=O)[O][Hg][c]1ccccc1` (stereo not given) here?
**A.** Its Potency is 1.09 µM (active).

**Q.** Which Potency does the source give for `CN(C)C(=S)SSC(=S)N(C)C` here?
**A.** Its Potency is 240 nM (active) and 344 nM (active) and 298 nM (active).

**Q.** With `O=[N+]([O-])c1ccccc1-c1ccccc1` as the molecule, how does the “activity change, negative = cytotoxicity” value read?
**A.** Its value is 3.34% (inactive).

**Q.** For `CCNc1nc(NC(C)C(C)C)nc(SC)n1` (stereo not given), which “activity change, negative = cytotoxicity” value is on record?
**A.** Its value is -1.76% (inactive).

**Q.** Which “activity change, negative = cytotoxicity” value does the source give for `O=C(Nc1ccc(F)cc1F)c1cccnc1Oc1cccc(C(F)(F)F)c1` here?
**A.** Its value is 0.703% (inactive).

**Q.** Which “activity change, negative = cytotoxicity” value does the source give for `Oc1cccc(Cl)c1Cl` here?
**A.** Its value is 2.68% (inactive).

**Q.** For `S=C=Nc1ccccc1`, which “activity change, negative = cytotoxicity” value is on record?
**A.** Its value is -0.678% (inactive).

**Q.** With `CCN(CC)CCN1C(=O)CN=C(c2ccccc2F)c2cc(Cl)ccc21` as the molecule, how does the “activity change, negative = cytotoxicity” value read?
**A.** Its value is 5.56% [at 42.5 µM] (inactive).

**Q.** For `CCNS(=O)(=O)C(F)(F)C(F)(F)C(F)(F)C(F)(F)C(F)(F)C(F)(F)C(F)(F)C(F)(F)F`, which “activity change, negative = cytotoxicity” value is on record?
**A.** Its value is -0.267% (inactive).

**Q.** With `CC(C)=CCN1CC[C@@]2(C)c3cc(O)ccc3C[C@@H]1[C@@H]2C` as the molecule, how does the “activity change, negative = cytotoxicity” value read?
**A.** The value was -7.33% (inactive).

**Q.** Which “activity change, negative = cytotoxicity” value does the source give for `c1csc(-c2ccc(-c3cccs3)s2)c1` here?
**A.** The value was -4.81% (inactive).

**Q.** For `[C-]1=CC=CC1.[Cl][Zr+2][Cl].c1cc[cH-]c1`, which “activity change, negative = cytotoxicity” value is on record?
**A.** The value was 2.35% (inactive).

**Q.** Which Potency does the source give for `CC1(C)[C@H](/C=C2\CCSC2=O)[C@@H]1C(=O)OCc1coc(Cc2ccccc2)c1` here?
**A.** Its Potency is 61.1 µM (active).

**Q.** Which “activity change, negative = cytotoxicity” value does the source give for `C#CCO` here?
**A.** The value was 11.6% (inactive).

**Q.** Which “activity change, negative = cytotoxicity” value does the source give for `CC(C)N(C(=O)SC/C(Cl)=C/Cl)C(C)C` here?
**A.** The value was 3.57% (inactive).

**Q.** For `CCOP(=O)(OCC)Oc1cc(C)nc(C(C)C)n1`, which “activity change, negative = cytotoxicity” value is on record?
**A.** Its value is 6.47% (inactive).

**Q.** Which “activity change, negative = cytotoxicity” value does the source give for `COc1nc(C)nc(NC(=O)NS(=O)(=O)c2ccccc2Cl)n1` here?
**A.** Its value is -0.932% (inactive).

**Q.** With `CNC(=O)/C=C(\C)OP(=O)(OC)OC` as the molecule, how does the “activity change, negative = cytotoxicity” value read?
**A.** Its value is 12.2% (inactive).

**Q.** With `Fc1ccc(C(OCCN2CCN(CCCc3ccccc3)CC2)c2ccc(F)cc2)cc1` as the molecule, how does the Potency read?
**A.** Its Potency is 11.9 µM (active).

**Q.** With `O.O.O.O=C([O-])[C@H]([O-])[C@@H]([O-])C(=O)[O-].O=C([O-])[C@H]([O-])[C@@H]([O-])C(=O)[O-].[K+].[K+].[Sb+3].[Sb+3]` as the molecule, how does the Potency read?
**A.** The Potency was 17.3 µM (active).

**Q.** With `CCCCCCC[CH2][Sn]([Cl])([Cl])[CH2]CCCCCCC` as the molecule, how does the Potency read?
**A.** The Potency was 54.4 µM (active).

**Q.** With `Cc1ccc(C)c2ccccc12` as the molecule, how does the “activity change, negative = cytotoxicity” value read?
**A.** Its value is 12.4% (inactive).

**Q.** With `O=[N+]([O-])C(Br)Br` as the molecule, how does the “activity change, negative = cytotoxicity” value read?
**A.** The value was 5.08% (inactive).

**Q.** For `CCC1(CC)C(=O)N=C(O)NC1=O`, which “activity change, negative = cytotoxicity” value is on record?
**A.** The value was 3.22% (inactive).

**Q.** For `O=S1OCC2C(CO1)C1(Cl)C(Cl)=C(Cl)C2(Cl)C1(Cl)Cl` (stereo not given), which Potency is on record?
**A.** Its Potency is 61.2 µM (active) and 68.5 µM (active).

**Q.** With `CCC[CH2][Sn]([CH2]CCC)([CH2]CCC)[O][Sn]([CH2]CCC)([CH2]CCC)[CH2]CCC` as the molecule, how does the Potency read?
**A.** Its Potency is 0.336 µM (active).

**Q.** Which “activity change, negative = cytotoxicity” value does the source give for `CN/C(=N\[N+](=O)[O-])NCc1cnc(Cl)s1` here?
**A.** Its value is -2.24% (inactive).

**Q.** For `C[N+]1(C)[C@@H]2CC[C@H]1CC(OC(=O)C(CO)c1ccccc1)C2` (stereo not given in full), which “activity change, negative = cytotoxicity” value is on record?
**A.** Its value is 3.79% [at 42.5 µM] (inactive).

**Q.** With `Nc1cc(Cl)ccc1Cl` as the molecule, how does the “activity change, negative = cytotoxicity” value read?
**A.** Its value is 3.51% (inactive).

**Q.** For `[Cl-].[Cl-].[Sn+2]`, which “activity change, negative = cytotoxicity” value is on record?
**A.** The value was -1.34% (inactive).

**Q.** Which “activity change, negative = cytotoxicity” value does the source give for `COc1ccc2[nH]cc(CCN(C(C)C)C(C)C)c2c1` here?
**A.** The value was -7.48% (inactive).

From PubChem BioAssay (Tox21)
